This is a sample that favours compounds with a hit; in the whole collection about 2.9% have one here.
PAFAH1B3 FP inh: PAFAH1B3 enzyme inhibitors, primary screen, biochemical, fluorescence polarization, human; Platelet-activating factor acetylhydrolase IB subunit alpha1 (Homo sapiens), Q15102; recombinant PAFAH1B3, FP-rhodamine probe; inhibition, % at 3.39 µM; hit rate 0.28% among 340,000; AID 492972, 2010;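 active means inhibition above the screen-wide average of all tested compounds plus 3 SD, cut at about 25% in these data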
ZTA counter: counter-screen for EBNA-1 inhibitors: inhibitors of Epstein-Barr virus ZTA. inhibition, % at 11 µM. AID 2234. hit rate 0.15% among 320,000. ZTA-DNA binding, fluorescence polarization. P03206; in the data active means inhibition above about 33%
Target sequence (P03206 whole entry, looked up): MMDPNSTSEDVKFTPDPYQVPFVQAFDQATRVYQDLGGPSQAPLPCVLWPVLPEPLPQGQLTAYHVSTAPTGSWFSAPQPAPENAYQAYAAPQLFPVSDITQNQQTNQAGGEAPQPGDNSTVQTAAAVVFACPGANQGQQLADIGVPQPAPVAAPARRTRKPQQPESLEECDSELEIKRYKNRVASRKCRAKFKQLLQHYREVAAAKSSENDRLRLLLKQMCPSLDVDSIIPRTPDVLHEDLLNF
rCAG RNA binder: binders of r(CAG) RNA repeats, primary screen, biochemical, fluorescence | hit rate 1.3% among 370,000 | r(CAG) RNA repeat, TO-PRO-1 dye displacement fluorescence | inhibition, % at 3 µM;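 active means inhibition above the plate cutoff, the mean of all test compounds on that plate plus 3 SD, cut at about 35% in these data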;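 further: higher means more dye released from RNA so lower well fluorescence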
PAFAH2 FP inh: PAFAH2 enzyme inhibitors, primary screen, biochemical, fluorescence polarization, human. Platelet-activating factor acetylhydrolase 2, cytoplasmic (Homo sapiens), Q99487. recombinant PAFAH2, FP-rhodamine activity probe. inhibition, % at 3.39 µM. hit rate 0.99% among 340,000;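 active means inhibition above the mean over all tested compounds plus 3 SD, cut at about 30% in these data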;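 further: inhibitors block probe labeling of enzyme so polarization drops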
EBNA-1 inh: EBNA-1 DNA-binding inhibitors, primary screen, biochemical, fluorescence polarization. AID 1950, 2009. inhibition, % at 14.8 µM. hit rate 0.34% among 300,000; in the data active means inhibition above about 28%
PAFAH1B2 inh: PAFAH1B2 enzyme inhibitors, primary screen, biochemical, fluorescence polarization, human; Platelet-activating factor acetylhydrolase IB subunit alpha2 (Homo sapiens), P68402; recombinant PAFAH1B2, FP-rhodamine activity probe; inhibition, % at 3.39 µM; hit rate 1.2% among 340,000; AID 492953, 2010;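 active means inhibition above the mean of all tested compounds plus 3 SD, cut at about 24% in these data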
Target sequence (P68402 whole entry, looked up): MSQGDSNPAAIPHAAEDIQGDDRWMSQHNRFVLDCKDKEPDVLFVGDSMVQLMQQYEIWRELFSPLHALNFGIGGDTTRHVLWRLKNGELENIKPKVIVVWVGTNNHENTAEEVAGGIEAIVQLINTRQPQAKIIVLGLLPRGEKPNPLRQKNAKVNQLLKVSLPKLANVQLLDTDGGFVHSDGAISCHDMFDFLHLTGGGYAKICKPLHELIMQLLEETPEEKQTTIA
PAFAH2 confirm: PAFAH2 enzyme inhibitors, confirmation, biochemical, fluorescence polarization, human; shares compounds with PAFAH2 FP inh; recombinant PAFAH2, FP-rhodamine activity probe; inhibition, % at 3.39 µM; hit rate 65% among 2,300; AID 493030, 2011;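 active means mean inhibition over three repeats above a set limit taken from the earlier primary screen, cut at about 30% in these data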;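 further: inhibitor blocks binding of rhodamine activity probe so polarization falls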
Of the large screens only hits and unclear results are named; the others gave an inactive call (follow-up assays come after a bar, where shown).

Cc1ccc(-c2nn3cnnc3c3ccccc23)cc1	none
CC(C)CC(NC(=O)C1CCC(=O)N1C(=O)OCc1ccccc1)C(=O)NC(Cc1ccccc1)C(N)=O (stereo not drawn)	PAFAH2 FP inh 52.2 | PAFAH2 confirm 47.7
CC1(C(=O)Nc2ccc3c(c2)OCCO3)CSCC(=O)N1CCc1ccccc1F (stereo not drawn)	none (no result: PAFAH1B3 FP inh, ZTA counter, PAFAH2 FP inh, EBNA-1 inh, PAFAH1B2 inh)
Cc1ccc(C)c(S(=O)(=O)Nc2ccc(S(=O)(=O)Nc3ncccn3)cc2)c1	none (no result: EBNA-1 inh)
CCN1C(=O)c2cccc3c(S(=O)(=O)Nc4ccccc4)ccc1c23	none (no result: rCAG RNA binder)
O=C(COC(=O)/C=C/c1ccc2c(c1)OCO2)NC1CC1	PAFAH2 FP inh 56.3 | PAFAH2 confirm 40.7
O=c1oc(-c2ccc(F)cc2)nc2ccsc12	PAFAH2 FP inh 47.9 | PAFAH2 confirm 33.6
CC(NC(=O)COC(=O)/C=C/c1ccc2c(c1)OCO2)c1ccccc1 (stereo not drawn)	PAFAH2 FP inh 47.2 (no result: EBNA-1 inh) | PAFAH2 confirm 37.6
COc1ccc(C(=O)OCC(=O)NC(C)CCc2ccccc2)cc1OC (stereo not drawn)	PAFAH2 FP inh 74.3 | PAFAH2 confirm 71.0
O=C(Cn1nnc(-c2ccccc2)n1)NCc1ccco1	none
CCOC(=O)c1ccc(S(=O)(=O)N2CC(=O)Nc3ccccc32)cc1	none
COC(=O)[C@]12C[C@H](CC(=O)NCCC(C)C)C(=O)N(CCc3ccc(OC)c(OC)c3)C1=C[C@H](C1CCCC1)O[C@@H]2C	none (no result: PAFAH1B3 FP inh, ZTA counter, PAFAH2 FP inh, EBNA-1 inh, PAFAH1B2 inh)
COc1ccc(C(=O)OCC(=O)NC(C)CCc2ccccc2)cc1 (stereo not drawn)	PAFAH2 FP inh 75.1 | PAFAH2 confirm 68.1
Cc1cccc(S(=O)(=O)NNC(=O)c2sc(C)nc2C)c1	none
CC(C)n1nccc1NC(=O)COC(=O)c1ccc(NC(N)=O)cc1	PAFAH2 FP inh 65.0 (no result: ZTA counter, EBNA-1 inh) | PAFAH2 confirm 46.4
CC1CCCC(NC(=O)COC(=O)/C=C/c2ccc(F)cc2)C1C (stereo not drawn)	PAFAH2 FP inh 64.7 (no result: ZTA counter, EBNA-1 inh) | PAFAH2 confirm 68.6
O=C(COC(=O)CCc1c[nH]c(=O)[nH]1)Nc1cccc(Cl)c1	PAFAH2 FP inh 35.5 | PAFAH2 confirm inactive
Cc1cccc(-c2nnc(SCC(=O)Nc3ccc(-c4nc5ccc(C)cc5s4)cc3)n2Cc2ccco2)c1	none (no result: PAFAH1B3 FP inh, ZTA counter, PAFAH2 FP inh, EBNA-1 inh, PAFAH1B2 inh)
COc1ccc(/C=C/C(=O)OCC(=O)NC2CCCC(C)C2C)cc1 (stereo not drawn)	PAFAH2 FP inh 82.5 (no result: ZTA counter, EBNA-1 inh) | PAFAH2 confirm 79.4
COc1ccc(NC(=O)CSc2nnc(-c3ccc(F)cc3)o2)cn1	none (no result: EBNA-1 inh)
CC(=O)OCCCN1C(=O)CCC12CCC(C)CC2 (stereo not drawn)	none (no result: PAFAH1B3 FP inh, ZTA counter, PAFAH2 FP inh, EBNA-1 inh, PAFAH1B2 inh)
CC(=O)Nc1ccc(C(=O)Nc2ccc(S(=O)(=O)Nc3nccc(C)n3)cc2)cc1	none
COc1cc(/C=C2/C(=O)NN(c3ccccc3)C2=O)cc(Br)c1O	none
CCC(C)C(NC(=O)C1CCC(=O)N1C(=O)OCc1ccccc1)C(=O)NC(Cc1ccccc1)C(N)=O (stereo not drawn)	PAFAH2 FP inh 77.7 | PAFAH2 confirm 64.3
COc1ccc(Cl)cc1S(=O)(=O)N1CCN(C(=O)CSc2nc3ccccc3nc2N2CCCC2)CC1	none (no result: PAFAH1B3 FP inh, ZTA counter, PAFAH2 FP inh, EBNA-1 inh, PAFAH1B2 inh)
CC(CCc1ccccc1)NC(=O)COC(=O)c1ccc(NC(N)=O)cc1 (stereo not drawn)	PAFAH2 FP inh 66.7 | PAFAH2 confirm 63.9
COC(=O)CNC(=S)NC(=O)c1ccc(C(C)(C)C)cc1	none
O=C1OC(C(=O)NCc2ccccc2)Cc2ccccc21 (stereo not drawn)	PAFAH2 FP inh 34.8 | PAFAH2 confirm inactive
COc1ccc(/C=C/C(=O)OCC(=O)NC(C)CCc2ccccc2)cc1OC (stereo not drawn)	PAFAH2 FP inh 64.3 (no result: ZTA counter, EBNA-1 inh) | PAFAH2 confirm 58.8
O=C(CC12CC3CC(CC(C3)C1)C2)NCC(=O)N1CCCC1	PAFAH2 FP inh 75.3 | PAFAH2 confirm 70.6
CC1CCCC(NC(=O)COC(=O)/C=C/c2ccc3c(c2)OCO3)C1C (stereo not drawn)	PAFAH2 FP inh 82.1 | PAFAH2 confirm 75.5

Screening data as filed in PubChem.
